# Only some compounds are listed: those with a hit (about 6.7% of all), similar ones and a draw of the others.
# C diff HTS = C. difficile growth inhibition. growth activity, negative = inhibition, % at 16 µg/mL (by protocol). 0.25% of 86,000 active. Clostridium difficile clinical isolate growth, OD600, 24 h; stronger effect = lower value;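 active means mean growth activity at or below -80% and every replicate also at or below -80%; inconclusive means mean at or below -80% but some replicate above -80%; inactive means mean growth activity above -80%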;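 further: 0% = DMSO wells and -100% = levofloxacin 16 µg/mL wells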
# Pf Dd2 inh = blocks growth of Plasmodium falciparum Dd2 parasites; 2.3% of 94,000 active; AID 1159554; activity change, % at 10 µM; P. falciparum Dd2 growth, SYBR Green, 72 h; stronger effect = lower value; in the data active means activity change below about -80%; inconclusive means no clear call, values can overlap the other calls
# Tcruzi prolif = inhibitors of T. cruzi proliferation | T. cruzi beta-gal in NIH3T3, GalScreen luminescence, 90 h | inhibition, % at 8.34 µM | 5.9% of 77,000 active | AID 624255;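 active means mean inhibition above about 93%, with at least 55% of replicates each passing it, limit read from the data, passing the limit was not always enough; inconclusive means only one of those two conditions holds; inactive means neither condition holds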
# Starred values were filed as active, the others as inactive; ? = inconclusive; · = no result shown.
SMILES,C diff HTS,Pf Dd2 inh,Tcruzi prolif
C[C@H]1CN([C@@H](C)CO)C(=O)c2c(c3ccccc3n2C)-c2ccccc2CO[C@@H]1CN(C)S(=O)(=O)c1ccc(F)cc1,·,-90.7*,83.2
O=C(Nc1cccc(F)c1)N1CC(=O)N2[C@H](C1)[C@@H](c1ccc(C#CC3CC3)cc1)[C@@H]2CO,-5.1,-82.1*,·
COCC#Cc1cnc2c(c1)C(=O)N([C@@H](C)CO)C[C@@H](C)[C@H](CN(C)Cc1ccc(F)cc1)O2,-3.5,-4.7,-19.7
COc1ccc(S(=O)(=O)Nc2ccc3c(c2)C(=O)N([C@H](C)CO)C[C@H](C)[C@@H](CN(C)Cc2ccc(Cl)c(Cl)c2)OCCCC[C@@H](C)O3)cc1,13.1,-90.5*,·
C[C@@H]1CN([C@H](C)CO)C(=O)c2cc(NS(=O)(=O)c3cn(C)cn3)ccc2O[C@H]1CN(C)S(=O)(=O)c1cn(C)cn1,·,12.3,7.1
COc1ccc2c3c([nH]c2c1)[C@H](CO)N(Cc1ccccc1F)CC31CN(C(=O)C2CCCC2)C1,2.1,-87.0*,·
CO[C@H]1CN(C)C(=O)c2ccc(NC(=O)Nc3cccc(F)c3)cc2OC[C@@H](C)N(C(C)=O)C[C@H]1C,·,27.2,-47.0
C[C@@H]1CCCCO[C@H](CN(C)C(=O)Nc2ccc(F)cc2)[C@@H](C)CN([C@@H](C)CO)C(=O)c2cc(NC(=O)CCCN(C)C)ccc2O1,6.0,-37.5,·
COc1ccc(S(=O)(=O)Nc2ccc3c(c2)C(=O)N([C@@H](C)CO)C[C@@H](C)[C@@H](CN(C)C(=O)Nc2cccc4ccccc24)OCCCC[C@H](C)O3)cc1,·,-88.5*,55.5
CN(C)C(=O)c1ccc(-c2ccc([C@@H]3[C@@H](CO)N(C(=O)C4CCCCC4)[C@H]3C#N)cc2)cc1,1.1,-30.8,89.1
CO[C@H](CN(C)C(=O)C1CCOCC1)[C@@H](C)CN(C(=O)Nc1ccc(C(F)(F)F)cc1)[C@@H](C)CO,·,4.1,55.9
COc1ccc(S(=O)(=O)N(C)C[C@H]2Oc3ccc(NC(=O)CCCN(C)C)cc3CC(=O)N([C@H](C)CO)C[C@@H]2C)cc1,-4.8,10.7,·
COc1cccc(NC(=O)N2[C@@H](CO)[C@H](c3ccccc3)[C@@H]2CNCC(C)C)c1,-6.1,-91.1*,·
C[C@H]1CN([C@@H](C)CO)C(=O)c2cc(NC(=O)Nc3cccc4ccccc34)ccc2O[C@H]1CN(C)C(=O)Nc1ccc(C(F)(F)F)cc1,3.9,-91.2*,5.8
CCCNC(=O)N1[C@H](CO)[C@H](c2ccc(-c3ccc(C#N)cc3)cc2)[C@@H]1CNC,-4.2,-83.5*,·
C[C@@H]1CN([C@@H](C)CO)C(=O)c2ccccc2-c2ccccc2CO[C@H]1CN(C)Cc1ccccc1C(F)(F)F,29.8,-89.6*,·
CCS(=O)(=O)N1[C@H](CO)[C@H](c2ccc(-c3cccc(F)c3)cc2)[C@@H]1C#N,13.2,70.9,41.3
Cc1noc(C)c1S(=O)(=O)Nc1ccc2c(c1)C(=O)N([C@@H](C)CO)C[C@@H](C)[C@@H](CN(C)C(=O)Nc1cccc3ccccc13)OCCCC[C@H](C)O2,12.5,-87.1*,73.2
N#Cc1ccc(-c2ccc3c(c2)[C@H]2[C@H](CCN2S(=O)(=O)c2ccccc2F)[C@H](CO)N3)cc1,4.3,-1.7,5.5
C[C@@H]1CN([C@H](C)CO)C(=O)Cc2cc(NS(=O)(=O)c3ccc(F)cc3)ccc2O[C@H]1CN(C)C(=O)Nc1ccc2c(c1)OCO2,·,12.4,23.6
COc1ccc(NC(=O)Nc2ccc3c(c2)C(=O)N([C@@H](C)CO)C[C@H](C)[C@@H](CN(C)S(=O)(=O)c2ccccc2)OCCCC[C@H](C)O3)cc1,-4.9,-54.9,30.8
C[C@@H]1CN([C@@H](C)CO)S(=O)(=O)c2ccc(C#CC3CC3)cc2O[C@H]1CN(C)S(C)(=O)=O,2.1,-27.5,·
C[C@@H]1CN([C@@H](C)CO)C(=O)c2cccc(NC(=O)NC3CCCCC3)c2O[C@@H]1CN(C)Cc1ccc(Oc2ccccc2)cc1,16.6,-65.2,73.6
CCCNC(=O)C[C@@H]1CC[C@H]2[C@@H](COc3ccc(NC(=O)c4cccc(C(F)(F)F)c4)cc3C(=O)N2C)O1,-4.1,-11.8,-35.1
Cc1ccc(S(=O)(=O)N(C)C[C@@H]2OCCCC[C@@H](C)Oc3ccc(NS(=O)(=O)c4ccc(F)cc4)cc3C(=O)N([C@H](C)CO)C[C@@H]2C)cc1,-1.1,-0.9,29.8
SMILES,C diff HTS,Pf Dd2 inh,Tcruzi prolif
Cc1ccc(S(=O)(=O)Nc2cccc3c2O[C@@H](CN(C)C(=O)Nc2ccccc2)[C@@H](C)CN([C@@H](C)CO)C3=O)cc1,-4.9,-1.0,87.6
CO[C@@H]1CN(C)C(=O)c2cc(NS(C)(=O)=O)ccc2OC[C@@H](C)N(CC2CCOCC2)C[C@@H]1C,-2.8,44.7,21.6
COc1ccccc1CN1CC[C@H]2[C@H](CO)Nc3ccc(C#Cc4ccccc4)cc3[C@H]21,-99.6*,-76.4,17.2
C[C@H]1CN([C@@H](C)CO)C(=O)c2cccc(NC(=O)C3CC3)c2O[C@H]1CN(C)CC1CC1,1.4,0.7,·
O=C(O)C[C@@H]1C[C@H]2c3cc(NC(=O)CC4CC4)ccc3O[C@H]2[C@@H](CO)O1,-0.4,6.6,-3.5
C[C@H]1CCCCO[C@@H](CN(C)Cc2ccc3c(c2)OCO3)[C@@H](C)CN([C@@H](C)CO)C(=O)c2cc(NC(=O)Nc3ccccc3)ccc2O1,12.2,-82.4*,94.2
C[C@@H](NC(=O)C[C@@H]1C=C[C@@H](NC(=O)C2CCOCC2)[C@@H](CO)O1)c1ccccc1,-5.7,12.3,-8.1
Cc1ccc(S(=O)(=O)N(C)C[C@H]2OCc3ccccc3-c3c(n(C)c4ccccc34)C(=O)N([C@H](C)CO)C[C@@H]2C)cc1,·,-87.6*,76.6
C[C@H]1CN([C@@H](C)CO)S(=O)(=O)c2ccc(-c3ccccc3)cc2O[C@H]1CN(C)Cc1cncnc1,6.1,25.6,56.7
C[C@H](CO)N1C[C@H](C)[C@@H](CN(C)Cc2ccc(C(F)(F)F)cc2)Oc2c(NS(C)(=O)=O)cccc2C1=O,1.3,3.3,34.9
COc1ccc(CN(C)C[C@@H]2Oc3ccc(NC(=O)Cc4ccccc4)cc3CC(=O)N([C@@H](C)CO)C[C@H]2C)cc1,6.2,-23.3,·
CCN1[C@@H]2c3ccc(C4=CCCCC4)c(=O)n3C[C@H]1[C@H](CO)[C@H]2C(=O)NCCc1ccncc1,4.2,5.9,2.4
O=C(NCCN1CCCCC1)[C@@H]1[C@@H](CO)[C@@H]2Cn3c(cccc3=O)[C@@H]2N1Cc1ccccn1,-2.2,·,38.3
C[C@H](CO)N1C[C@H](C)[C@H](CN(C)Cc2ccncc2)Oc2c(NC(=O)c3ccncc3)cccc2C1=O,-6.5,7.1,50.1
CCC(=O)N1C[C@@H](C)[C@H](OC)CN(C)C(=O)c2ccc(NC(=O)c3ccno3)cc2OC[C@@H]1C,-7.6,43.2,·
O=C(CC1CC1)N1CC2(C1)[C@H](c1ccccc1)[C@@H](CO)N2Cc1ccccc1,-2.8,-3.3,·
C[C@H]1CCCCO[C@H](CN(C)C(=O)Nc2ccc3c(c2)OCO3)[C@@H](C)CN([C@@H](C)CO)C(=O)c2cc(NC(=O)Nc3ccc(C(F)(F)F)cc3)ccc2O1,5.2,?,79.1
